# Compound activity deposited in PubChem by National Center for Advancing Translational Sciences (NCATS).
# G9a block – qHTS Assay for Inhibitors of Histone Lysine Methyltransferase G9a; Histone-lysine N-methyltransferase EHMT2 (Homo sapiens), Q96KQ7; G9a H3K9 monomethylation, AlphaScreen, 2 h; Potency, µM (top dose mostly 102 µM), for the others: top-dose activity, negative = inhibition, most hits filed as inhibitors; 350,000 tested, 8.8% active; AID 504332, 2011; also: % is scaled to controls: 0 for no effect and ±100 for the full control effect; nearly all actives have a fitted effect of over 75% in size
#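 Readings reflect AlphaScreen signal from monomethyl-H3K9 antibody detection. HMT at 20 nM; substrate b-H3K9 500 nM; cofactor SAM 20 uM; 2 h RT reaction; compounds tested as titrations in qHTS with 15 min preincubation.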
# HP1b binding inh – HTS for Inhibitors of HP1-beta Chromodomain Interactions with Methylated Histone Tails | Chromobox protein homolog 1 (Homo sapiens), P83916 | AlphaScreen HP1-beta / biotin-H3K9me3 peptide binding | Potency, µM (series often up to 114 µM), inactives show at the highest dose activity change, negative = inhibition, actives largely listed as inhibitors | 390,000 tested, 0.56% active | AID 540317, 2011; also: nearly all actives have a fitted effect of over 70% in size
#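 HP1-beta protein (50 nM final) preincubated 30 min at room temperature with biotinylated H3(1-18)K9me3 peptide (50 nM) in PBS pH 7.4, 0.01% Tween-20, then compound added for 30 min. AlphaScreen streptavidin donor/nickel chelate acceptor beads (10 ug/mL final), 30 min dark, luminescence read.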
# GLS inh – qHTS for Inhibitors of Glutaminase (GLS). AID 624170, 2012. Potency, µM (highest dose often 45.5 µM), for the others: at the highest dose activity change, negative = inhibition, most hits filed as inhibitors. Glutaminase kidney isoform, mitochondrial (Homo sapiens), O94925. 410,000 tested, 0.21% active. GLS enzymatic activity, qHTS titration; also: % is scaled to controls: 0 for no effect and ±100 for the full control effect
#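 Assay buffer: 45 mM KH2PO4 pH 8.2, 0.02% Tween-20. hKGA acts on L-glutamine (1 mM solution added); product glutamate is reported by an oxidase/peroxidase Amplex Red coupling, with fluorescence taken at baseline and 30 min.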
# JMJD2A Tudor – qHTS Assay for Inhibitors of JMJD2A-Tudor Domain; Lysine-specific demethylase 4A (Homo sapiens), O75164; AlphaScreen JMJD2A-Tudor / H3K4me3 peptide binding; Potency, µM (series often up to 114 µM), inactives show at the highest dose activity change, negative = inhibition, actives largely listed as inhibitors; 390,000 tested, 4.4% active; AID 504339, 2011; also: % is scaled to controls: 0 for no effect and ±100 for the full control effect; nearly all actives have a fitted effect of over 50% in size
# BAZ2B inh – qHTS Assay for Inhibitors of BAZ2B; Bromodomain adjacent to zinc finger domain protein 2B (Homo sapiens), Q9UIF8; AlphaScreen BAZ2B-H3K14Ac peptide displacement; Potency, µM (highest dose often 114 µM), without a hit: top-dose activity change, negative = inhibition, most hits filed as inhibitors; 360,000 tested, 4.4% active; AID 504333, 2011; also: % is scaled to controls: 0 for no effect and ±100 for the full control effect; nearly all actives have a fitted effect of over 60% in size
# Target sequence (Q9UIF8 whole entry, looked up, the tested form may be a part): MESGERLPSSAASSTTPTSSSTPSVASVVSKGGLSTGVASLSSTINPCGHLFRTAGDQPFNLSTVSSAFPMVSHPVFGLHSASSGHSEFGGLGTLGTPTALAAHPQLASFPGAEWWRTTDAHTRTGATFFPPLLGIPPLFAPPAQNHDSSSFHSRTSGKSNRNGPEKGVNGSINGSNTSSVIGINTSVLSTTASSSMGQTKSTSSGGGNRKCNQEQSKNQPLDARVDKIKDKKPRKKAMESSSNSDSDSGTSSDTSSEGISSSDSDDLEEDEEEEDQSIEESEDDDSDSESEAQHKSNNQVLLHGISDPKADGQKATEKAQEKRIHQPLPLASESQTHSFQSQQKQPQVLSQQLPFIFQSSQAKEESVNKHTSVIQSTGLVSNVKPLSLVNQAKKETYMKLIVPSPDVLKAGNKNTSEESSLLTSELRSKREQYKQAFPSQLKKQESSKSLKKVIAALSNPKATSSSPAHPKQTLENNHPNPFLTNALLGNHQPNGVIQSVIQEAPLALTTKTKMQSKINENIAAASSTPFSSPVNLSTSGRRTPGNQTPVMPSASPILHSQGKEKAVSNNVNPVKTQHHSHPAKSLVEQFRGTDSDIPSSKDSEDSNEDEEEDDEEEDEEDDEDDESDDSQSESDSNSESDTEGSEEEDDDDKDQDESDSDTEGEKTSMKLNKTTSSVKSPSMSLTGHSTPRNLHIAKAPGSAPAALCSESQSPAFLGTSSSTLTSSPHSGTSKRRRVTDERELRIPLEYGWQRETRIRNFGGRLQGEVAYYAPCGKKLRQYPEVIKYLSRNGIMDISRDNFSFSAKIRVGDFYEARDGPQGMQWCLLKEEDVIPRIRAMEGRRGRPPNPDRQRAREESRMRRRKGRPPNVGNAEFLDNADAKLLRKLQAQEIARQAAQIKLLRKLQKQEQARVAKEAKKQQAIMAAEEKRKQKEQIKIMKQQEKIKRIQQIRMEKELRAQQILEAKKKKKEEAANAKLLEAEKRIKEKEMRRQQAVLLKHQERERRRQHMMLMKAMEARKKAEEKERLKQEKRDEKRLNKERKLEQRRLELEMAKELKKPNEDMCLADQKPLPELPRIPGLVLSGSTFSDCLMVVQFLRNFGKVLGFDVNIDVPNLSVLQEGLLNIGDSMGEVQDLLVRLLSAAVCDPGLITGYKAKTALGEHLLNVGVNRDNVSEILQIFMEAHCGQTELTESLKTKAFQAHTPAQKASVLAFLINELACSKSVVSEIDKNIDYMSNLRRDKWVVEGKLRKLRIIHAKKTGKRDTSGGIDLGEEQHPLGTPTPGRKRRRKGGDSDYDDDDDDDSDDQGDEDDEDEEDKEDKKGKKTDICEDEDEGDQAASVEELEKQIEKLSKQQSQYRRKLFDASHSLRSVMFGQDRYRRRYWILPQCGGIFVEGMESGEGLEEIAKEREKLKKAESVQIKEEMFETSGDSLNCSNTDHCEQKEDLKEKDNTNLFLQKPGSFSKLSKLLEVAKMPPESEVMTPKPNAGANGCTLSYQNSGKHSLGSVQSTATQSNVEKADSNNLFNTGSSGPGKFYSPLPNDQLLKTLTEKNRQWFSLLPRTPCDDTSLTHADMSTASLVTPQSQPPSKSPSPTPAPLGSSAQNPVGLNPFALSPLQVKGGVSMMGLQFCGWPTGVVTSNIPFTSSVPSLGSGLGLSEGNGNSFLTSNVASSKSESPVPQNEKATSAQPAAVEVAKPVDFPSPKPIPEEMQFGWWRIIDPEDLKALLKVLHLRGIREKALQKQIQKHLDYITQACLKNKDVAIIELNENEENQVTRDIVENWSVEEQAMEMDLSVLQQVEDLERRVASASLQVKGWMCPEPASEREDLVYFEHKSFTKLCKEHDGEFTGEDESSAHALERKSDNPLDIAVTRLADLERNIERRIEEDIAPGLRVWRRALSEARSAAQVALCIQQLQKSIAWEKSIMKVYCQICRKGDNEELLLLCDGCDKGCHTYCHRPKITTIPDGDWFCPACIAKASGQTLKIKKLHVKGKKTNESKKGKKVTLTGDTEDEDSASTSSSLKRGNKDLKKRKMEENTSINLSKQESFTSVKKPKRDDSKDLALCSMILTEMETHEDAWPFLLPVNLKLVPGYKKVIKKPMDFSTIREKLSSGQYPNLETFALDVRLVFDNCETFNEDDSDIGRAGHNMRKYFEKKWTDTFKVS
#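 Inhibition is scored as reduced AlphaScreen emission. The BAZ2B/b-H3(5-23)K14Ac complex (50 nM each) in PBS pH 7.4, 0.01% Tween-20 meets compound (up to 110 uM) for 30 min at RT before bead addition.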
# L3MBTL1 block – qHTS Assay for the Inhibitors of L3MBTL1 | AlphaScreen L3MBTL1–H3K9me1 peptide binding | AID 485360, 2010 | Potency, µM (series often up to 57.1 µM), without a hit: at the top dose activity, negative = inhibition, actives largely listed as inhibitors | Lethal(3)malignant brain tumor-like protein 1 (Homo sapiens), Q9Y468 | 230,000 tested, 0.66% active; also: % is scaled to controls: 0 for no effect and ±100 for the full control effect; nearly all actives have a fitted effect of over 60% in size
#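 AlphaScreen proximity signal between nickel-chelate acceptor and streptavidin donor beads (final 10 ug/mL) reports binding of 50 nM L3MBTL1 to 75 nM biotin-H3 K9me1 peptide; complex incubated with compounds 30 min at room temperature; cefsulodin titration as control.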
# Active calls of the source: *; ? = inconclusive; · = no result given; ! = a repeat was not active; [ ] = another dose, or the depositor's remark. Hits are enriched below; roughly 10% of the tested compounds scored in any of these assays. Calls follow the shape of the dose curve; as a rule, active = well fitted curve in the direction sought with a large enough effect; inconclusive = small, poorly fitted or top-dose-only effect, or another doubt; inactive = no such curve, though single readings can be large; an effect the other way counts as inactive or inconclusive. Potency is read from the fitted curve at half-maximal effect.
SMILES,G9a block,HP1b binding inh,GLS inh,JMJD2A Tudor,BAZ2B inh,L3MBTL1 block
COc1ccc2c(c1)CC1(CN2C)C(=O)NC(=O)N(c2ccc(F)cc2)C1=O (stereo not drawn),20µM*,55.3%,6.3%,-21.6%,4.3%,-4.6%
O=C1NC(=O)C(=Cc2ccco2)C(=O)N1,·,-34.3%[57 µM],11.2µM*,44.7µM*,·,·
c1ccc2c(c1)OCC(C1=NCCN1)O2 (stereo not drawn),28.2µM*,40.6%,-7.0%,8.6%,?,6.9%
c1ccc2c(c1)Sc1ccccc1N2C[C@H]1CN2CCC1CC2,·,·,-4.9%,·,·,·
COc1ccc(OCC#CCN2CCC(C)CC2)cc1,8.91µM*,35.5µM*,0.0%,-31.9%,28.2µM*,-2.7%
O=C(O)C(O)(c1ccccc1)C1CCCCC1 (stereo not drawn),4.5%,25.8%,-0.7%,-11.6%,-27.1%,-5.7%
COc1ccc2cc1Oc1ccc(cc1)C[C@H]1c3cc(c(OC)cc3CCN1C)Oc1c(OC)c(OC)cc3c1[C@@H](C2)N(C)CC3,23.9%[2.33 µM],1.2%,-17.5%,?,?,-1.4%
COc1ccc(CN2C(=O)NC(=O)/C(=C/c3ccc([N+](=O)[O-])o3)C2=O)cc1,7.08µM*,·,·,·,14.1µM*,·
O=C(O)CN1C(=O)CN=C(c2ccccn2)c2cc(Cl)ccc21,-32.5%,48.9%,-0.9%,25.1µM*,50.1µM*,19.8%
CCCCn1c(O)c(/C=N/NC(=O)c2ccncc2)c(=O)[nH]c1=S,-3.6%,57.5%,-4.5%,-27.7%,79.4µM*,-22.7%
CC1(O)CCC2C3CCC4=CC(=O)CCC4=C3C=CC21C (stereo not drawn),·,16.7%[57 µM],-6.5%,-11.7%,·,·
CCN1C(=O)/C(=C/c2ccc3c(c2)CCN3CCCCl)C(=O)NC1=S,?,?,1.3%,35.5µM*,39.8µM*,?
CCN(CC(=O)Nc1ccccc1C(F)(F)F)C(=O)Cn1c(=O)cnc2ccccc21,?,0.0%,5.1%,-16.7%,0.6%,3.0%
CC(=O)Nc1ccc(Nc2c(CCC(C)C)c(C)c(C#N)c3nc4ccccc4n23)cc1,-29.5%[59 µM],39.6%,4.9%,-13.8%,0.0%,·
CSc1ncc(Cl)c(C(=O)O)n1 (tested in a mixture with another compound),·,14.6%,-2.2%,79.4µM*,?,·
O=C(O)CCC(=O)NCCC1=c2ccccc2=N/C1=C\c1c(O)n(Cc2ccc(F)cc2)c(=S)[nH]c1=O,·,31.6µM*,?,31.6µM*,31.6µM*,-21.0%
C#C[C@]1(OC(=O)CCCCCC)CC[C@H]2C3CCC4=CC(=O)CC[C@@H]4[C@H]3CC[C@@]21C (stereo partly drawn),·,·,-2.4%,·,·,·
CCOC(=O)CSc1nn(-c2ccccc2)c(=S)s1,56.8%,57.6%,5.7%,45.8%,5.6%,·
CC(C)NC(=O)C(C)N1CCN(S(=O)(=O)c2ccc3ccccc3c2)CC1 (stereo not drawn),25.1µM*,39.8µM*,-18.6%,3.16µM*,56.2µM*,·
Cc1ccc2c(c1)CC1(CN2C)C(=O)NC(=O)N(C(C)C)C1=O (stereo not drawn),31.6µM*,-5.9%,-8.5%,5.5%[57.1 µM],6.4%,-9.3%
O=C1C2CCCN2C(c2cccnc2)N1c1cccc(Cl)c1 (stereo not drawn),-1.4%,25.1%,0.7%,-0.7%,6.3%,·
COc1ccc(OC)c(C2C(C#N)=C(N)Oc3c2c(C)nn3-c2ccc(C)cc2)c1 (stereo not drawn),25.1µM*,?,33.6%,-18.5%[11.4 µM],50.1µM*,-3.3%
COc1ccc2c(c1O)-c1cccc3c1C(C2)N(C)CC3 (stereo not drawn),11.5%[12.7 µM],·,·,·,·,·
CCc1nn2c(=O)c(C)c(N3CCNCC3)nc2s1,·,·,·,-2.7%,·,·
O=[N+]([O-])c1c(Cl)c(Cl)cc(Cl)c1Cl,·,·,-17.6%[99.4 µM],·,·,·
SMILES,G9a block,HP1b binding inh,GLS inh,JMJD2A Tudor,BAZ2B inh,L3MBTL1 block
Cn1c(=O)n(C)c2cc(CNCCc3ccc(F)cc3)ccc21,7.4%[59 µM],15.8%,-17.3%,-18.5%,-4.4%,·
Cc1cc(=O)n2[nH]c(C)cc2n1,-34.3%,61.2%,8.1%,-6.8%[11.4 µM],4.9%,·
O=c1[nH]c(=O)n(Cc2ccco2)c(O)c1C=NCc1cccs1,-36.8%[59 µM],-1.0%,-8.8%,-22.8%,?,·
CCCCn1c(O)c(/C=N/N2CCOCC2)c(=O)[nH]c1=S,44.7µM*,50.4%,16.3%,7.6%,-18.8%,-4.5%
O=C1OC(=O)C2C3CCC(O3)C12 (stereo not drawn),-1.8%[59 µM],·,·,·,-4.5%,3.4%
COc1ccc(OC)c(N2C(=O)/C(=C/c3ccco3)C(=O)NC2=S)c1,1.78µM*,3.16µM*,103.6%,1.58µM*,1.41µM*,·
CCCCn1c(O)c(/C=N/N2CCCCC2c2cccnc2)c(=O)[nH]c1=S (stereo not drawn),8.91µM*,30.3%,-0.1%,-8.3%,-6.5%,-11.7%
Cc1cc2oc(=O)cc(-c3ccccc3)c2c(C)c1-c1ccc(CO)cc1,?,32.9%,0.9%,-13.7%,·,-6.8%
O=C(Cn1cc(C=C2C(=O)NC(=O)NC2=O)c2ccccc21)NCC1CCCO1 (stereo not drawn),-19.0%,17.3%,0.0%,-1.1%,-20.1%,·
CNc1ccc2oc(C[C@H]3O[C@@]4(CC[C@H]3C)O[C@H]([C@H](C)C(=O)c3ccc[nH]3)[C@H](C)C[C@H]4C)nc2c1C(=O)O,-20.1%[59 µM],17.4%,65.3%,?,-10.4%,·
CN1C(=O)NC(=O)/C(=C\C=C\c2ccccc2[N+](=O)[O-])C1=O,7.94µM*,?,1.8%,?,?,-0.6%
CC(N)Cc1cn(Cc2ccccc2)c2ccccc12 (stereo not drawn),?,-21.6%,6.1%,79.4µM*,-29.9%,-1.2%
CC1(C)c2[nH]c3ccccc3c2C[C@H]2C(=O)N(Cc3ccccc3F)C(=O)N21,·,-13.6%,6.9%,?,·,·
Cc1ccc2c(c1)=C/C(=C\c1c(O)[nH]c(=S)[nH]c1=O)C(=O)N=2,3.55µM*,·,·,·,?,-12.6%
Nc1c(C(=O)Nc2ccc(OC(F)(F)F)cc2)sc2nc3c(cc12)N1CCC3CC1,-0.1%[59 µM],68.8%,-4.5%,-21.3%,2.9%,·
COc1ccc(CC(C)NC2CCCCCC2)cc1 (stereo not drawn),-25.5%,22.6%,-6.0%,-8.3%,-6.9%,·
CCn1c(C)[n+](CC(O)COCC2CC=CCC2)c2ccccc21 (stereo not drawn),10µM*,12.8%,-3.6%,?,-1.5%,·
O=C(O)C1C2CCC(O2)C1C(=O)Nc1ccc(Cl)cc1 (stereo not drawn),12.7%[59 µM],25.3%,-1.9%,-8.4%,?,3.3%
CN[C@H]1C[C@@H](N)[C@H](O)[C@@H](O[C@@H]2O[C@H](CO)[C@H](O)[C@@H]3O[C@]4(O[C@@H]23)O[C@H]([C@@H](N)CO)[C@H](O)[C@@H](O)[C@H]4O)[C@@H]1O,·,·,1.1%,·,·,·
C[C@@H]1O[C@@H](O[C@H]2C[C@@H](O)[C@@]3(CO)[C@H]4[C@H](O)C[C@]5(C)[C@@H](C6=CC(=O)OC6)CC[C@]5(O)[C@H]4CC[C@@]3(O)C2)[C@@H](O)[C@H](O)[C@H]1O,20.9%[59 µM],·,-22.6%,·,·,·
